The panel holds about 79,000 compounds, 15% with a hit somewhere; the sample as a whole holds those more often. Values without a mark were called inactive. Activity calls are given as the source filed them. Cut-off read from the data, not from the text of the source: active = growth inhibition above about 70%; inactive = the rest. Where a SMILES comes first, the peptide text is derived from it.
Legend:
[1] = NCI Yeast Anticancer Drug Screen. Data for the rad50 strain (AID 155);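 note: 0% = growth of vehicle-only cultures of the same strain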; conditions: S. cerevisiae rad50 strain growth inhibition; at 50.0 µM; hits give high values
How it was run: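 Cells are treated with compound, grown, and their growth is then scored against vehicle-only cultures of the same repair-deficient yeast strain.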

[2] = NCI Yeast Anticancer Drug Screen. Data for the mec2-1 strain (AID 157); conditions: S. cerevisiae mec2-1 strain, at 50.0 µM, hits give high values
How it was run: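 Cells of the genetically defined mec2-1 yeast strain are incubated with test compound. Inhibition of growth is calculated against vehicle-treated controls.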

[3] = NCI Yeast Anticancer Drug Screen. Data for the sgs1 mgt1 strain (AID 161);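 note: 0% = growth of cultures given vehicle only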; conditions: S. cerevisiae sgs1 mgt1 strain, at 50.0 µM, hits give high values
How it was run: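 Genetically altered yeast, compound exposure, growth inhibition relative to vehicle.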

[4] = NCI Yeast Anticancer Drug Screen. Data for the cln2 rad14 strain (AID 165);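 note: 0% = growth equal to vehicle treated cultures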; conditions: S. cerevisiae cln2 rad14 strain, at 50.0 µM, hits give high values
How it was run: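 The screen exposed genetically defined yeast (cln2 rad14) to test compounds and scored growth inhibition relative to vehicle-treated controls.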

[5] = NCI Yeast Anticancer Drug Screen. Data for the bub3 strain (AID 167); conditions: S. cerevisiae bub3 mutant strain, at 50.0 µM, hits give high values
How it was run: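 Part of a panel of yeast mutants defective in DNA damage repair or cell cycle regulation. Each strain is grown with compound, and inhibition is calculated relative to solvent-treated cultures.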

[6] = NCI Yeast Anticancer Drug Screen. Data for the mlh1 rad18 strain (AID 175); conditions: S. cerevisiae mlh1 rad18 strain growth inhibition; at 50.0 µM; hits give high values
How it was run: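 Compound-treated yeast growth, normalised to vehicle controls. Strain bears defined DNA repair mutations.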

| SMILES | growth inhibition [1] | growth inhibition [2] | growth inhibition [3] | growth inhibition [4] | growth inhibition [5] | growth inhibition [6] |
| --- | --- | --- | --- | --- | --- | --- |
| Cc1nc2c(=O)[nH]c(=S)[nH]c2[nH]c1=O | -15.2% | -28% | -2.1% | 12.5% | -1.3% | -1% |
| OCC1NCC(O)C(O)C1O (stereo unspecified) | -6.6% | -11.6% | -14.4% | 2.3% | -8.3% | 7.25% |
| O=c1cc(-c2ccccc2)nc(/C=C(\O)c2ccncc2)n1-c1ccccc1 | -4.25% | -18.9% | 0.4% | 10.1% | 15.5% | -8.15% |
| C[N+](C)(C)CCc1ccccc1 | 1.9% | -3.15% | -0.85% | -26.4% | -12.9% | 16.1% |
| Nc1nc2ncn(COC(CO)CO)c2c(=O)[nH]1 | 7% | 6.9% | -2.3% | 18.6% | 0.85% | 20.1% |
| c1ccc(COC[C@H]2O[C@@H](c3ccccc3)C[C@@H](OCc3ccccc3)C2OCc2ccccc2)cc1 (stereo partly specified) | -20.3% | -11.6% | -1.95% | -0.45% | -11.6% | 5.4% |
| CC(=O)OCC1OC(n2c(C)c(C(C)=O)c(-c3ccc(Cl)cc3)c(C#N)c2=S)C(OC(C)=O)C(OC(C)=O)C1OC(C)=O (stereo unspecified) | -37.9% | -9.55% | -2.1% | 12.2% | 9.15% | -2.65% |
| O=C(N/N=C\c1coc([N+](=O)[O-])c1)N/N=C/c1ccoc1 | 0.75% | 14.2% | 3.65% | -25.7% | -8.35% | 1.1% |
| CC(C)(C)OC(=O)NCCc1ccc(N)cc1 | -18.1% | -5.55% | 22.9% | -0.7% | 8.05% | -10.2% |
| O=C1OC(c2ccccc2)=C/C1=C/c1ccc(Cl)cc1 | -1.2% | -17.6% | -6.65% | -6.2% | -7.3% | -8.3% |
| CC1=Nc2nc(=NCCCN(C)C)nc3cccc(n23)N1 | 7.6% | -1.35% | 7.65% | 11.2% | 6.4% | 4% |
| CCCC(O)C(C)C(C)O (stereo unspecified) | -28.5% | -16.1% | -17.4% | 25.1% | -2.15% | -8.75% |
| COC(=O)/C(=N/NC(C)(C)C)C(C(=O)OC)C(=O)C(=O)Nc1nc2ccc([N+](=O)[O-])cc2s1 (stereo unspecified) | 33.1% | 8.15% | -22.9% | -10.4% | 0.1% | 27.4% |
| CCCCNC(=O)C(C)S(=O)(=O)c1ccc(C)cc1 (stereo unspecified) | 6.6% | 16.4% | -17.3% | -21.7% | -2% | 11.8% |
| Nc1nnc(-c2ccc(Nc3nc4ccccc4[nH]3)c([N+](=O)[O-])c2)s1 | 7% | 1.4% | 27.7% | 15.3% | 3.15% | 14.1% |
| OCC(O)C(O)C(O)[C@H](O)c1nc2ccccc2[nH]1 (stereo partly specified) | -15.7% | -1.7% | 0.15% | -19.6% | 27.4% | 14.8% |
| COc1ncc(/C=C2\OC(=O)c3ccccc32)c(OC)n1 | 1.6% | -16.1% | 19.9% | 2.6% | 6.05% | 16.9% |
| Cc1nc2[nH]cc(-c3ccccc3)c2c(=N)n1-c1ccc(F)cc1 | -7.45% | 0.8% | -11.2% | -23.1% | -7.6% | 0.55% |
| Cc1cc(Cl)ccc1NC(=O)Nc1c(Oc2ccc(Cl)cc2)ccc(Cl)c1S(=O)(=O)O | 76.8% (active) | 36.8% | 55.5% | 3.85% | -0.75% | 45.9% |
| CC(=O)c1cccc(OCC(O)CN2CCN(c3ccc(C)cc3)CC2)c1 (stereo unspecified) | -12.3% | 3.95% | 4.1% | -8.9% | 3.15% | -2.25% |
| Nc1c(Cl)cc2c(c1Br)C(=O)c1ccccc1C2=O | 13.7% | -3.5% | 1.1% | 23.4% | 11.9% | 19.5% |

| SMILES | growth inhibition [1] | growth inhibition [2] | growth inhibition [3] | growth inhibition [4] | growth inhibition [5] | growth inhibition [6] |
| --- | --- | --- | --- | --- | --- | --- |
| C=CCSc1ncnc2nc[nH]c12 | 7.9% | -1.3% | 1.55% | -3.15% | -0.45% | 9.1% |
| COC(=O)C(N)Cc1ccc(OCc2ccccc2)cc1 (stereo unspecified) | -0.8% | 5.2% | -2.25% | -4.25% | 24.4% | -5.35% |
| CN(C)c1ccc2c(c1)C(O)c1ccccc1-2 (stereo unspecified) | -7.3% | -6.55% | 1.1% | -0.65% | 19.4% | 0.7% |
| Nc1ccc(C(=O)NN2C(=O)C(Cl)C2c2ccc(O)cc2)cc1 (stereo unspecified) | -1.75% | -1.45% | -17.2% | -3.05% | 4.8% | -25.6% |
| CCCC(=O)c1c(C)cc(C)cc1C | -6.6% | -19.7% | -24.4% | 9.45% | -7.55% | 11.1% |
| Cn1ncc2c(NCc3ccccc3)ncnc21 | 13.2% | 3.15% | 23.1% | -44% | 2.7% | 0.5% |
| CC/C(C)=C1\OC(=O)C(C)C(O)C(Cc2cccnc2)NC(=O)C(NC(=O)c2ncccc2O)C(C)OC1=O (stereo unspecified) | -4.45% | 3.7% | 0.45% | -10.4% | -3% | -14.9% |
| CC12CCC(=O)C=C1CCC1C2CCC2(C)C1CCC2(O)C(=O)Cn1c(=O)cc[nH]c1=O (stereo unspecified) | 10.3% | 4.65% | 1.5% | 14.7% | -2.7% | 11.5% |
| CCCCCCCCCCCCCCCCC1Cc2ccccc2C1 | -12.6% | 8% | -12.8% | -12.1% | -4.15% | -7.6% |
| O=S(=O)(O)c1cc(N=Nc2cc(S(=O)(=O)O)c3ccccc3c2O)ccc1/C=C/c1ccc(N=Nc2cc(S(=O)(=O)O)c3ccccc3c2O)cc1S(=O)(=O)O | 34% | 36% | 17.6% | 13.7% | 45.9% | 42.6% |
| CC(C)CC1NC(=O)C(C(C)C)NC(=O)CC(C)COC(=O)C(CC(C)C)N(C)C(=O)C(C(C)C)NC(=O)C(C(C)C)OC1=O (stereo unspecified) | -8.2% | -3.7% | 7.55% | 7.95% | 8.1% | 14.3% |
| CCOC(=O)c1ccc(Nc2nc3ccccc3o2)cc1 | 5% | -7.6% | 9.05% | -14.2% | -0.95% | 1.7% |
| O=C(c1nc2ccccc2[nH]1)N1CCN(c2ccccc2)CC1 | 2.95% | -1.55% | -9% | 5.55% | 1.35% | 7.3% |
| CC(C)C(=O)OC1CCCCC1Cc1ccccn1 (stereo unspecified) | 21.1% | -3.25% | 29.1% | -17% | 24.1% | -6.8% |
| CCC(C)C(N)C(=O)NC(C(=O)O)C(C)C (stereo not drawn) (H-Ile-Val-OH; configuration not given here) | -32.4% | -13.6% | -0.2% | -41.9% | -0.25% | -0.4% |
| COc1cccc(C2CC(C)(N3CCCC3)Oc3cc4c(cc32)OCO4)c1O (stereo unspecified) | 7.5% | 13.9% | 10% | 13.8% | 28.6% | -10.2% |
| OCCCCCCO | -2.55% | -15.6% | 16.1% | -16.7% | 4.3% | 12.3% |
| CN(C)c1ccc(N=Nc2cc3c4ccccc4ccc3c3ccccc23)cc1 | 15.1% | -10.2% | 23.1% | 1.6% | 9.45% | 23.3% |
| CCN(C)c1ccccc1 | -5.8% | -27.8% | -3.2% | -31.9% | -6.6% | 11.2% |
| CCOc1ccccc1NC(=O)c1ccc(Cl)cc1 | -9.8% | 18% | -6.75% | 5.35% | 14.3% | -4.6% |
